Residue numbers refer to the chain shown, from its start. Whole data set: some 24,000 sequences, median “enrichment r” near 0.99, cut for the highest 2% near 3.7. The sample as a whole holds a higher share of the highest values than the screen did.
B1: chr7:7679991:7679992:-_ENSG00000106399_ENST00000396682|hu_hu|hu_hu_hu_mus_False|68_68 (ssRNA)
RNA: GGGAGUUCUACAGUCCGACGAUCUGGGAUGAAUCUUUUCCAGCUUCCCCACGAAGCACACGGGCCGGUCGAUGAAUUGUGGUAACAUGCUGGCGUUGACGCGCGCUUUGGGGAGCUGCAUUAUGUCCUCCAUGAUUCUGCCGCCAACAGAGGAUUGAGCAUCA
B2: 76906679_76906799_897_3pUTR_ENSMUSG00000022010_ENSMUST00000022587|mouse|control|control (ssRNA)
RNA: GGGAGUUCUACAGUCCGACGAUCUGGGGAGGGUUGAAAAGGCACAGAGCUCCUCGGGGUCAAUUAAACCAUUCCUCAGACAUCUGCCACGUUGCACAGGGCACAUCCCUGCUCACUCUCUGAUUAACCUUUAAUUCACUCAACCAACAGAGGAUUGAGCAUCA
B3: 129354385_129360783_1558_CDS_ENSG00000056277_ENST00000370978|human|control|control (ssRNA)
RNA: GGGAGUUCUACAGUCCGACGAUCAUGUUCAGCUUUCUCCUUGCUGGUCAAAAAUUGUAGUCUGCAUUUUGGGCAACGAUGAACUCCUUUUUUCUGAUGCUUCAUGUAAUGAUUCAUGUAGGGGGUUGCCAUUUUACUAACUUUCAACAGAGGAUUGAGCAUCA
B4: chr2:219525992:219525993:+_ENSG00000074582_ENST00000359273|hu_mus|FALSE|FALSE (ssRNA)
RNA: GGGAGUUCUACAGUCCGACGAUCGAUCCAUUUUCCCUGAUACCAAAUGAAGUGGUUUCCAGGGCUGGGGAUAAAUUCAAACUUGGUGGAGAUCCGGCCACUUUCAUGCUGAAGGUAUGAGGUUUCAACACUGAGGUGCUGAGUCAACAGAGGAUUGAGCAUCA
B5: 156047189_156047309_678_CDS_ENSG00000254726_ENST00000532414|human|control|control (ssRNA)
RNA: GGGAGUUCUACAGUCCGACGAUCGAUGGUUGCCCCUUUGGGGCCCACCACCAGCCCCACCACGCGGUAGGGCACCCGCACACGGAUGGUCACCUGGCCGGGCAGAGCAGGAGCCACACCAAAGGCGGCGCCUGACUUGUUGCGCAACAGAGGAUUGAGCAUCA
B6: 107436344_107436464_280_CDS_ENSMUSG00000020721_ENSMUST00000106746|mouse|control|control (ssRNA)
RNA: GGGAGUUCUACAGUCCGACGAUCGGCAAUUCUGUAAAGAAGACUCUCAAUUUUGAUGCGCUCAACCUCCACCGGGCACGGCCCUGUGAAGUCUGCCAUGGAGUACUGGCCAAGAGAGAGCAGGGCGUCGGUGCAGUGCUGGAGCAACAGAGGAUUGAGCAUCA
B7: 139370288_139370408_1793_CDS_ENSG00000148396_ENST00000313050|human|control|control (ssRNA)
RNA: GGGAGUUCUACAGUCCGACGAUCGGUUGAGGGCUGGGACACGCUGCCACGGUAAUUCUGGCUCACAGUGGUCUCGUCUGUUUCACCUCCUACGGGAGAAGAAUCGAUUUGCUUAAAAAAACUACCUGAAGCUUCAUCCUCGGGCAACAGAGGAUUGAGCAUCA
B8: 15271559_15271679_6895_CDS_ENSG00000074181_ENST00000263388|human|control|control (ssRNA)
RNA: GGGAGUUCUACAGUCCGACGAUCGGGAAGUGGCUGGGCAGGCAGUGCCCCAGUGGUGGUGGCCAUGGCCCCAGUGGCAGUGGCUGGGCUAGGCGUGGAUUCGGACCAGUCUGAGAGGGAGGGAGGUGAGGGGCUGGCCCAGUGCAACAGAGGAUUGAGCAUCA
B9: 129698844_129698964_1004_3pUTR_ENSMUSG00000026349_ENSMUST00000027587|mouse|control|control (ssRNA)
RNA: GGGAGUUCUACAGUCCGACGAUCCUGCUAGCACUGAUAAAUUAUCAGAUGCACGGCUAUCUUGAACAGAAGUACUUCCUGAAUUUAGAGGUAUUGGAGCAGGGAACGUUGAUGUUGAUGGUUUCUGAAAGCUUGGGUUGGCAGCAACAGAGGAUUGAGCAUCA
B10: chr1:184247048:184247049:-_ENSMUSG00000047539_ENSMUST00000051431|mus_mus|FALSE|FALSE (ssRNA)
RNA: GGGAGUUCUACAGUCCGACGAUCCUGGAGCUAGAGCCAUAUUCCAAUCUACUUCCUAUUCCGAAGUCGUUUGGAUUUCCUAAGAGAGUCUAUGGCUUCCGUUGCCUUCCGUCGUUUCCGAGGGGACUCCUCACUCUGCCCAGACAACAGAGGAUUGAGCAUCA
B11: chr11:20101544:20101545:+_ENSMUSG00000020149_ENSMUST00000020358|mus_hu|FALSE|FALSE (ssRNA)
RNA: GGGAGUUCUACAGUCCGACGAUCUGCCGCAGCCGCCGCCCUGACUCUCCGCGCCACGGGUAAUCGAAAGAAAGGAAUGAGAUAGGCUGUUCCGGGAGAGCAAACGUCUUCCCCUACUCCGUCCCCUAGAACACAAUCAGCAGCCAACAGAGGAUUGAGCAUCA
B12: chr17:56552419:56552420:-_ENSMUSG00000013236_ENSMUST00000086828|mus_mus|mus_mus_mus_hu_False|18_68 (ssRNA)
RNA: GGGAGUUCUACAGUCCGACGAUCAAAAAAUACACUAUUUAAAAAAAAUGAAAUGUCACGGGAUACAAAAAAAUAUAGAGUUUUAAAAGAAAGCUGGAUUCUGGUCCCAGCCCAGUGGCAGGCAGGGGCAGAGCGGGGAGGAGCCAACAGAGGAUUGAGCAUCA
B13: chr15:76910149:76910150:-_ENSMUSG00000033565_ENSMUST00000166610|mus_mus|FALSE|FALSE (ssRNA)
RNA: GGGAGUUCUACAGUCCGACGAUCAAUGCUGACGGAGGGAAGUCAUGUCUCUUAGGGGAAAGGAUCAGCUCAUCACUCGCUAUAUAACGCAGCCAAACGGGCUGCCCAACAAGCACGCACACAAGAAAUACUGUUAACAGAAAACAACAGAGGAUUGAGCAUCA
B14: chr17:56552419:56552420:-_ENSMUSG00000013236_ENSMUST00000086828|mus_mus|mus_mus_mus_hu_False|58_68 (ssRNA)
RNA: GGGAGUUCUACAGUCCGACGAUCAAAAAAUACACUAUUUAAAAAAAAUGAAAUGUCACGGGAUACAAAAAAAUAUACACUAUUAAAAGAAAGCUGGAUUCUGGUCCCAGCCCAGUGUCCCCAGGCUGCAGAGCGGGGAGGAGCCAACAGAGGAUUGAGCAUCA
B15: chr17:56552419:56552420:-_ENSMUSG00000013236_ENSMUST00000086828|mus_mus|mus_mus_mus_hu_False|68_68 (ssRNA)
RNA: B14 RNA with C77G, C79G, A81U
B16: chr6:38652254:38652255:-_ENSG00000124767_ENST00000373365|hu_hu|hu_hu_hu_mus_False|58_98 (ssRNA)
RNA: GGGAGUUCUACAGUCCGACGAUCCGAGAACUUCAUAAUGGGAAAAUCAAGCUUCUGCAGGAGGGUCAGUCCAAGAACUCUAGUAUAAAAAUCCAGGGACUUCUUAGGAUCCUUAAUUCUUAGCAUCGUUUGCUGCAGUAGAAACAACAGAGGAUUGAGCAUCA
B17: chr15:37385894:37385895:-_ENSG00000134138_ENST00000382766|hu_mus|motif|central (ssRNA)
RNA: GGGAGUUCUACAGUCCGACGAUCGCUUCCAUCUCUCUCAUCAAUCACGAGGUCAAUGGGCAUUUUUCCCUUCAAACAGCGGAUGUACCGGUGGCAGAAGUUAUCACAUAGUUCGUGGACCUUUUCUAACUCCAGAAGAUGAAACAACAGAGGAUUGAGCAUCA
B18: chr8:29959424:29959425:+_ENSG00000104660_ENST00000321250|hu_hu|FALSE|FALSE (ssRNA)
RNA: GGGAGUUCUACAGUCCGACGAUCGAAGGGCACAUCCAAGCAUCAAAAACAUCAGUCCGAUUGCUCCUCCAAAGGACAAACUAAUCAAAGCUUUGAUGCCUGCCAUGGCGGUGACGUCGCUCCUGGCUCCACGACCCGAGGCGGCAACAGAGGAUUGAGCAUCA
B19: chr13:13598695:13598696:+_ENSMUSG00000005397_ENSMUST00000005532|mus_hu|FALSE|FALSE (ssRNA)
RNA: GGGAGUUCUACAGUCCGACGAUCCACCAAGUCAGUCUCAAAGAGCACCCGGCGCUGCGUGCCGUCCAGCUUCGCCACUUCUAUUCGAUCCAGGUUAGAGUCUGUCCAGAAGAUGUUGCGGCCAAGGUGAUCAACAGCGAUACCCAACAGAGGAUUGAGCAUCA
B20: chrX:73036348:73036349:-_ENSMUSG00000016382_ENSMUST00000114059|mus_mus|FALSE|FALSE (ssRNA)
RNA: GGGAGUUCUACAGUCCGACGAUCUGCGUACUUGGCGUUAUUGUGCUUGUCAUCUUCUGUUAGAUUCCCACUCUUCACAAGGUCAUAGUUAAUGCAGCCUGGUUGGAUGGCGUCAAUUAAAUCCACAACCGCCAAACUGGAGCUCAACAGAGGAUUGAGCAUCA
B21: 70939002_70942968_1374_3pUTR_ENSMUSG00000034761_ENSMUST00000110570|mouse|control|control (ssRNA)
RNA: GGGAGUUCUACAGUCCGACGAUCGCUCCGCUCUGGAAUUCCUGUUUGUUGAUCUAAUGGUAUGACGAAUGAUUGCGUGGGGCUCCAAGUCGUCCUCAUCGCCCUCACUGUAGGGAGCAUGGUUGUCCGGAUUGCUCACCUUGUCAACAGAGGAUUGAGCAUCA
B22: chr8:133807003:133807004:+_ENSG00000129292_ENST00000220847|hu_mus|FALSE|FALSE (ssRNA)
RNA: GGGAGUUCUACAGUCCGACGAUCUUUGUUAAUUGCUUCAAUCUUGGCAGGGUAAUAGCGACAGUCUGUCCAACGAGCCAGUACUUCUUCUCCAGCUUUAAAAUCAAAGAGCUCUUCCUCAUCCUUUAGCCCUUCUUUCCUUAGCAACAGAGGAUUGAGCAUCA

Target: T1, UNK ZnF1-3 (human, UniProt Q9C0B0 31-174)
T1 sequence: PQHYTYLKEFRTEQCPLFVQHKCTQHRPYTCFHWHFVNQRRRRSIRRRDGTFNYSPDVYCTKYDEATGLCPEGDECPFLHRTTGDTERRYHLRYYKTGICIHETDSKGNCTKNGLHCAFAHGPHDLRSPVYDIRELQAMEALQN
Experiment: nsRBNS (natural sequence RNA bind-n-seq); RBNS binding buffer (assumed for nsRBNS): 25 mM Tris pH 7.5, 150 mM KCl, 3 mM MgCl2, 0.01% Triton X-100, 500 ug/ml BSA, 20 U/ml SUPERase-In, 4 C; UNK is unkempt and MSI1 is Musashi-1; names of the RNAs are library labels; protein concentration not given here; high values mean tight binding

| Binder | binding signal |
| --- | --- |
| B1 | 0.493 enrichment R |
| B2 | 1.14 enrichment R |
| B3 | 0.531 enrichment R |
| B4 | 0.804 enrichment R |
| B5 | 0.73 enrichment R |
| B6 | 0.894 enrichment R |
| B7 | 0.768 enrichment R |
| B8 | 2.43 enrichment R |
| B9 | 1.96 enrichment R |
| B10 | 0.688 enrichment R |
| B11 | 1.67 enrichment R |
| B12 | 7.03 enrichment R |
| B13 | 1.79 enrichment R |
| B14 | 11.3 enrichment R |
| B15 | 7.63 enrichment R |
| B16 | 1.47 enrichment R |
| B17 | 0.878 enrichment R |
| B18 | 1.29 enrichment R |
| B19 | 1.36 enrichment R |
| B20 | 0.875 enrichment R |
| B21 | 0.565 enrichment R |
| B22 | 0.906 enrichment R |

Source: publication PMC12136788
